D1 ag: Allosteric Agonists of the Human D1 Dopamine Receptor: qHTS; HEK293 T-REx D1 cells, calcium flux, agonist mode; hit rate 1% among 360,000; activation, % at 2 µM; D(1A) dopamine receptor (Homo sapiens), P21728; in the data active means activation above about 30%; further: 0% is about no effect
Target sequence (P21728 whole entry, looked up): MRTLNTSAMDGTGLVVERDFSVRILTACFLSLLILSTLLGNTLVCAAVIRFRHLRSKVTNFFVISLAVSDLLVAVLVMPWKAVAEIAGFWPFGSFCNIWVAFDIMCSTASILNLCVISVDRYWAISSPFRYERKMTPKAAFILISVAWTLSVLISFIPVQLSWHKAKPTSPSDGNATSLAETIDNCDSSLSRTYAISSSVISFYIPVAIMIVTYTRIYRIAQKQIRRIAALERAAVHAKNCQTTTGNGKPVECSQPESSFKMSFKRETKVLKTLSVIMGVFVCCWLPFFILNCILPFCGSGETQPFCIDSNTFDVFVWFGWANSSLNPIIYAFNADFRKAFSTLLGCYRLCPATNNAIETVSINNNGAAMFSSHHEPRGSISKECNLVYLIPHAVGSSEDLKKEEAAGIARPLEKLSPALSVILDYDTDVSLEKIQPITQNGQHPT
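Inducible HEK293 T-REx D1 cells, force-coupled to calcium signalling, were plated at 4000 cells/well with tetracycline and held overnight at 30 C. After no-wash calcium dye loading, compound-evoked calcium rise over 180 s flagged agonists.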
TRHR enhancer-1: qHTS for Small Molecule Agonists and Allosteric Enhancers of Human TRH Receptor: Primary Screen for Enhancers; hit rate 0.66% among 360,000; TRHR cells, fluo-8 calcium fluorescence, EC20 TRH enhancement; enhancement, % at 2 µM; Thyrotropin-releasing hormone receptor (Homo sapiens), P34981; in the data active means enhancement above about 30%; further: 0% is about no effect
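TRHR-expressing cells loaded with fluo-8 calcium dye were read kinetically (ex 480/em 530) during compound addition, then stimulated with an EC20 of TRH (10 nM final). Enhancement of the Gq-mediated intracellular calcium response was scored.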
D1 antagonist: Antagonist of Human D 1 Dopamine Receptor: qHTS; D(1A) dopamine receptor (Homo sapiens), P21728; HEK293 TREx D1 cells, calcium flux, dopamine EC80; active compounds read low; activity change, negative = inhibition, % at 10 µM; hit rate 3.2% among 360,000; in the data active means activity change below about -30%; further: on the % scale 0 is the no-effect control and ±100 the full control effect
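Calcium flux readout: force-coupled, inducible Hek293 Trex D1 line, cells induced overnight at 30 C with tetracycline, dye-loaded 30–90 min at RT. Antagonism scored against EC80 dopamine challenge given 180 s after compound.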
D1 potentiator: Potentiators of Human D1 Dopamine Receptor: qHTS; potentiation, % at 10 µM; hit rate 0.036% among 360,000; D(1A) dopamine receptor (Homo sapiens), P21728; HEK293 TREx D1 cells, calcium flux, dopamine EC20 potentiation; in the data active means potentiation above about 30%; further: 0% is about no effect
TRHR agonist-1: qHTS for Small Molecule Agonists and Allosteric Enhancers of Human TRH Receptor: Primary Screen for Agonists. TRHR cells, calcium flux fluo-8, FDSS agonist mode. hit rate 0.18% among 360,000. activation, % at 2 µM. Thyrotropin-releasing hormone receptor (Homo sapiens), P34981; in the data active means activation above about 30%; further: 0% is about no effect
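Read-out: compound-evoked intracellular calcium rise in TRHR cells, fluo-8 dye, kinetic FDSS fluorescence at 1 s/cycle following a 10-cycle baseline. Cells cultured overnight before dye loading (30 min–1.5 h, RT).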
TRHR enhancer-2: qHTS for Small Molecule Agonists and Allosteric Enhancers of Human TRH Receptor: Confirmation Screen for Enhancers. TRH receptor cell assay, enhancer confirmation qHTS. activity change, negative = inhibition, % at 46.1 µM. shares compounds with TRHR enhancer-1. 970 tested, under 10 active;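 further: compound effect scored on response to added TRH at EC20 of 10 nM; 0% is about no effect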
TRHR agonist-2: qHTS for Small Molecule Agonists and Allosteric Enhancers of Human TRH Receptor: Confirmation Screen for Agonists | shares compounds with TRHR enhancer-1 | TRHR-expressing cells, agonist activation read-out | Potency, µM (highest dose often 46.1 µM), for inactives: top-dose activation, hits mostly activators | hit rate 8% among 970 | AID 493078, 2011; further: potency means the concentration at half of the fitted maximal effect; 0% is about no effect; nearly all actives have a fitted effect of over 75% in size
Starred values were filed as active, the others as inactive; ? = inconclusive; . = no result given; ! = a repeat was not active. An excerpt weighted towards active compounds, which were near 4.6% of everything screened. Unless noted, the call rests on the fitted dose curve; in most records, active means well fitted curve in the direction sought with a large enough effect; inconclusive means small, poorly fitted or top-dose-only effect, or another doubt; inactive means no such curve, though single readings can be large; an effect the other way counts as inactive or inconclusive.

SMILES	D1 ag	TRHR enhancer-1	D1 antagonist	D1 potentiator	TRHR agonist-1	TRHR enhancer-2	TRHR agonist-2
CCCC(=O)NC(C)c1nc2ccccc2n1CC (stereo unspecified)	2	45*	0	-8	0	-6	0%
COc1ccc(C2C(C#N)=C(N)Oc3cc(N)ccc32)cc1 (stereo unspecified)	2	63*	-3	-4	0	7	-1%
Cc1cc2c(cc1S(=O)(=O)CCC(=O)N1CCCCC1C)OCC(=O)N2 (stereo unspecified)	0	-6	2	1	0	.	.
COC(=O)Cn1cccc1C(=O)c1ccccc1	0	14	-12	-10	0	.	.
Cc1ccc2nc(CSc3nnc4ccccn34)cc(=O)n2c1	8	51*	-18	1	0	-7	-1%
NC(=O)c1ccc(F)cc1	4	59*	4	-4	2	6	-1%
CCc1ccc(C2N3CC4(C)CN2CC(c2ccccc2)(C3)C4=O)cc1 (stereo unspecified)	0	-1	10	-2	3	.	.
CCCCn1nnnc1SCC(=O)NNC(=O)C1CCCCC1	2	42*	-6	-2	-1	-4	1%
COc1ccccc1CNC(=O)c1cc2ccc3ccc(C)[nH]c3c2n1	3	6	-12	-3	-1	.	.
COc1ccccc1CNC(=O)N1CCN(S(=O)(=O)c2ccc(C)cc2)CC1	5	42*	-9	7	-1	-9	-1%
CCOC(=O)Cc1csc(SCC(=O)NC2CCCC2)n1	2	52*	-12	-8	0	-5	0%
CCOc1ccc(CCNC(=O)CS(=O)(=O)Cc2nc(-c3ccc(OC)cc3)oc2C)cc1	19	40*!	0	-1	0	.	.
Cc1ccc(C)c(C2=CSC3=NCCN23)c1	7	68*	-15	-8	-2	-4	1%
CCCc1cnc2c(c1SCC(=O)N1CCC(C)CC1)c(=O)n(C)c(=O)n2C	-4	4	.	-1	0	.	.
COc1cccc(C(=O)N(Cc2cccnc2)c2nc3c(OC)ccc(C)c3s2)c1OC	4	0	.	-2	0	.	.
Cc1ccc(NC(=O)NC(=O)CN2C(=O)NC3(CCCCCCC3)C2=O)c(C)c1	0	-3	-12	0	0	.	.
O=C(NCC(c1cccs1)S(=O)(=O)c1cccs1)c1ccccc1F (stereo unspecified)	-3	3	.	0	0	.	.
CN(C)c1ccc(/C=C/c2nc3ccccc3c(=O)[nH]2)cc1	39*	-2	-12	-2	59*	?	21µM*
COc1cccc(CNC(=O)CSC2=Nc3ccccc3N=C(c3ccc(F)cc3)C2)c1	9	-3	9	-1	1	.	.
COc1ccccc1N1CCN(c2ncnc3c2nnn3C)CC1	11	0	.	-1	0	.	.
O=C(NNC(=O)c1nn(-c2ccc(F)cc2)ccc1=O)c1ccc(C(F)(F)F)cc1	1	45*	-1	-2	-1	-7	2%
Cc1ccc(NC(=S)Nc2ccc(OC(F)F)c(Cl)c2)cc1Cl	23	-4	-22	-12	0	.	.
CCn1ncc(/C=N/NC(=O)c2ccc3c(c2)OCO3)c1C	1	3	-74*	-4	1	.	.
CCc1ccc(NC(=O)N(Cc2cccnc2)Cc2ccco2)cc1	-2	43*	.	-2	-1	?	16µM*
Cc1ccc(S(=O)(=O)N(Cc2cccc(C(F)(F)F)c2)C(=O)N2CCN(C)CC2)cc1	2	3	-7	-4	0	.	.
SMILES	D1 ag	TRHR enhancer-1	D1 antagonist	D1 potentiator	TRHR agonist-1	TRHR enhancer-2	TRHR agonist-2
CCOC(=O)c1c(NC(=O)c2c(-c3ccccc3)noc2C)sc(C)c1-c1ccccc1	3	1	6	0	0	.	.
O=C(Cn1nc(C(F)(F)F)c2c1CCCC2)Nc1ccc(F)c(Cl)c1	19	-14	-19	1	2	.	.
O=C(Nc1cccc2ncccc12)c1ccco1	5	51*	4	-7	0	-6	1%
Cc1nc2ccn(Cc3cccnc3)c(=O)c2cc1C(=O)N1CCN(c2ccc(F)cc2)CC1	0	5	-5	-4	0	.	.
COCCn1ccc2c(OCC(=O)Nc3cccc(C(F)(F)F)c3)cccc2c1=O	10	-1	.	-3	0	.	.
CCOc1ccc(S(=O)(=O)Nc2cccc(C(=O)NCC3CCCO3)c2)cc1 (stereo unspecified)	3	47*	-39*	-8	0	-9	1%
Cc1cccc(C(=O)Oc2ccccc2C(=O)N2CCOCC2)c1	4	52*	6	0	0	-1	1%
CCOc1ccc(NC(=O)CCS(=O)(=O)c2cccc3nonc23)cc1	0	-3	-3	1	-1	.	.
CCC(=NCc1ccco1)c1c(C(F)(F)F)[nH]n(-c2nc3ccccc3s2)c1=O	4	-3	5	1	-1	.	.
O=C(N/N=C/c1c(O)ccc2ccccc12)c1ccc(Br)o1	97*	4	-2	23	51*	1	18µM*
O=C(O)c1ccc(N/N=C/c2ccc(F)c(F)c2)cc1	3	47*	6	-5	0	-9	-1%
COc1cc(/C=C2\SC(=S)N(NS(=O)(=O)c3ccc(C)cc3)C2=O)ccc1O	82*	-5	-9	4	36*	-3	?
O=C(O)C=C1CCN(c2ncc(C(F)(F)F)cc2Cl)CC1	3	43*	2	-2	0	-1	-1%
N#Cc1nc(COc2ccccc2)oc1NCCCn1ccnc1	2	57*	-33*	-1	0	-5	1%
